High-throughput results (PubChem)
Compounds with a hit are over-represented: about 4% of the library has one in this group of screens.
esBAF inh – inhibitors of esBAF chromatin remodeling in mouse ES cells; Bmi1-luciferase knock-in reporter, 24 h; 100% = twice the neutral-well signal; reporter increase, % at 12.5 µM; 350,000 compounds, 2% hits; AID 602393; in the data active = activation above about 40%; inconclusive = no clear call, values can overlap the other calls;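 also: 0% = median of the plate's neutral control wells and 100% = double that signal; a rise in the Bmi1 reporter signal indicates esBAF inhibition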
MITF act – activators of MITF-driven TRPM1 promoter activity in SK-MEL-5 cells; SK-MEL-5 TRPM1-promoter luciferase, 24 h; % of positive control, neutral wells = 0; activation, % at 12.5 µM; 300,000 compounds, 0.75% hits;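 active = mean activation of at least 80% with every replicate also reaching 80%; inconclusive = mean reaches 80% but some replicate falls short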;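 also: 0% = neutral control wells and 100% = parthenolide positive control wells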
TRPM1 prom inh – reduces MITF-dependent TRPM1 promoter luciferase signal | SK-MEL-5 TRPM1 promoter luciferase, 24 h | inhibition, % at 12.5 µM | 330,000 compounds, 0.83% hits | AID 488899;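 active = mean inhibition across replicates of 60% or more, whatever share of single replicates reaches that level; inconclusive = some that reach 60%, reason not given; inactive = mean inhibition across replicates below 60%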
Wnt bcat act – activators of Wnt/beta-catenin signaling; Wnt/beta-catenin reporter cell assay, activator, plate reader; activation, % at 9.35 µM; 300,000 compounds, 1.2% hits; in the data active = activation above about 30%, passing the limit was not always enough; inconclusive = no clear call, values can overlap the other calls;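 also: 0% = neutral control wells and 100% = positive control wells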
PAX8 inh HTS – lowers PAX8-driven luciferase in RMG-I cells | RMG-I TPO-luciferase reporter, SteadyGlo, 24 h | 360,000 compounds, 1.2% hits | inhibition, % at 12.6 µM;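 active = mean replicate inhibition at least 60% with every replicate also reaching 60%; inconclusive = only one of the two criteria is met; inactive = mean below 60% and not all replicates reaching 60%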;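 also: luciferase light reporting Pax8 driven TPO promoter activity; plate controls were median of neutral control wells for no effect and mitoxantrone controls for full effect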
EWS-Fli block – EWS/Fli transcriptional activity inhibition | A673 NR0B1-luciferase reporter, viability-normalised | inhibition, % at 12.6 µM | 350,000 compounds, 0.67% hits | AID 651661;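 active = mean inhibition of at least 50% after viability correction, with every replicate also passing that limit; inconclusive = mean reaches 50% but only one of two replicates passes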;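 also: firefly luciferase signal divided by Alamar Blue viability fluorescence both relative to DMSO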
* = called active by the depositor; ? = inconclusive; . = no result given.

SMILES	esBAF inh	MITF act	TRPM1 prom inh	Wnt bcat act	PAX8 inh HTS	EWS-Fli block
Clc1ccccc1Cn1nnc(-c2cccs2)n1	56*	60	-66	.	.	.
O=C(N[C@H]1CC[C@H](CCNC(=O)C2CCC2)O[C@@H]1CO)c1ccncc1	0	.	.	.	-20	-1
CCCNC(=O)N1CC2(CCN(CC3CCCC3)CC2)c2c(n(C)c3cc(OC)ccc23)[C@H]1CO	.	.	.	.	10	6
C[C@@H]1CN([C@H](C)CO)C(=O)Cc2cc(NS(=O)(=O)c3ccc(Cl)cc3)ccc2O[C@H]1CN(C)Cc1ccc(Cl)c(Cl)c1	6	.	.	.	-2	-4
CCOC(=O)N1CCC(NC(=O)c2cc3sccc3n2CC)CC1	-5	-2	-2	-2	.	10
CCC(=O)N1C[C@@H](C)[C@H](OC)CN(C)C(=O)c2ccc(NC(=O)Nc3ccc(Cl)cc3)cc2OC[C@@H]1C	8	.	.	.	0	0
COc1cc2oc3cc(C)oc(=O)c3c2cc1OC	.	4	-4	2	-26	-5
COc1cccc(/C=C2\CCc3ccccc3C2=O)c1	42	66	-75	35*	-32	31
O=C([C@@H]1N[C@@H]2c3ccc(C4=CCCC4)c(=O)n3C[C@@H]2[C@H]1CO)N1CCc2ccccc2C1	-4	.	.	.	.	2
O=C(CCCc1c[nH]c2ccccc12)N1CCCCCC1	60*	29	-25	-1	.	.
COc1cccc(COC(=O)c2ccc3c(c2)NC(=O)C(C)S3)c1OC (stereo unspecified)	-6	-1	1	-6	6	-4
Cc1noc(C)c1NC(=O)N[C@@H]1CC[C@H](CC(=O)N2CCN(C)CC2)O[C@@H]1CO	-5	.	.	.	.	.
CN(C)C(=O)[C@H]1[C@H](CO)[C@H]2Cn3c(cccc3=O)[C@H]2N1CC1CCCCC1	.	.	.	.	.	22
Oc1ccc2ccccc2c1C=Nc1ccc(Cl)cn1	.	-3	8	46*	20	-2
O=C(NNC(=O)c1cccc2ccccc12)c1ccc2c(c1)OCO2	54*	50	-55	-2	-39	-45
Cc1ccc(S(=O)(=O)Nc2cccc3cccnc23)c([N+](=O)[O-])c1	-21	-88	88*	15	71*	7
C[C@H]1CCCCO[C@H](CN(C)C(=O)NC2CCCCC2)[C@@H](C)CN([C@@H](C)CO)C(=O)c2cc(NC(=O)NC3CCCCC3)ccc2O1	3	.	.	.	66*	8
O=C(c1ccncc1)N1CC(=O)N2[C@H](C1)[C@@H](c1ccc(-c3ccccc3)cc1)[C@@H]2CO	.	.	.	.	-12	54*
COc1ccc(C(C(=O)NC2CCCCC2)N(C(=O)CCl)c2ccc(C)cc2)cc1 (stereo unspecified)	.	-82	82*	-4	111*	48
CCO[C@H]1OC(C(=O)NCc2nc3ccccc3[nH]2)=C[C@@H](C2CC2)[C@@H]1CCCO	3	-22	25	-13	20	61*
CCc1ccc(NC(=O)c2noc3c2CCc2ccccc2-3)cc1	29	.	-48	33*	-86	.
COCC(=O)N(C)C[C@@H]1Oc2cc(-c3ccccc3F)ccc2S(=O)(=O)N([C@H](C)CO)C[C@@H]1C	1	.	.	.	-4	-2
CN1CC(=O)N2C(c3ccc(Cl)cc3)c3[nH]c4ccccc4c3C[C@H]2C1=O (stereo partly specified)	16	1	7	15	103*	49
CCn1c(Sc2ccc([N+](=O)[O-])cn2)nnc1-c1ccco1	.	9	-6	-14	71*	13
Cc1ccc(OCc2cc(C(=O)N(C)CC3CCOCC3)no2)cc1C	69*	96*	-104	17	-140	.
SMILES	esBAF inh	MITF act	TRPM1 prom inh	Wnt bcat act	PAX8 inh HTS	EWS-Fli block
Cn1nnnc1Sc1ncnc2scc(-c3ccc(Cl)cc3)c12	-3	-89	90*	-18	57	46
O=C(NC1CC1)c1sc2cc(Cl)ccc2c1Cl	44*	111*	-113	14	-182	-47
O=C(Cc1ccccn1)NCC[C@H]1CC[C@H](NC(=O)Nc2ccccc2)[C@@H](CO)O1	0	.	.	.	18	-2
CCNC(=O)C[C@H]1CC[C@H]2[C@@H](COC[C@@H](O)CN2C(=O)Nc2c(C)noc2C)O1	1	.	.	.	-14	-1
COc1ccc(CNC(=O)Nc2ccc(C)cc2)cc1	55*	46	-41	-2	.	.
COc1ccc2sc(NC(=O)NC(=O)c3c(Cl)cccc3Cl)nc2c1	.	.	-12	2	-19	-12
Cc1ccc(-n2nnc(-c3ccnc4ccccc34)n2)cc1	69*	94*	-86	40*	-186	-130
CS(=O)(=O)Nc1ccc2c(c1)[C@H]1C[C@H](CC(=O)N3CCc4ccccc4C3)O[C@H](CO)[C@H]1O2	8	.	.	.	26	-1
O=C(C[C@H]1CC[C@H](NC(=O)CN2CCOCC2)[C@H](CO)O1)NC1CCCCC1	-5	.	.	.	-16	0
CCCNC(=O)[C@H]1[C@H](CO)[C@H]2Cn3c(ccc(C4=CCCCC4)c3=O)[C@@H]1N2CC	1	.	.	.	.	-8
O=C(O)c1ccccc1SCc1csc(-c2ccccc2)n1	47*	-5	7	5	-53	-41
NC1=CC(=O)C(=O)c2ccccc21	25	-96	97*	1	13	8
COc1ccc(S(=O)(=O)Nc2ccccc2)cc1	.	-8	5	1	15	6
C[C@H](CO)N1C[C@H](C)[C@@H](CN(C)C(=O)NC2CCCCC2)OCc2ccccc2-c2ccccc2C1=O	-6	.	.	.	0	4
COc1cc(NC(=O)c2ccccc2)cc(OC)c1	65*	23	-27	20	-73	.
COc1ccc(-c2nnn(CC(=O)N3CCOCC3)n2)cc1	-1	-11	11	-1	.	10
O=S(=O)(c1ccccc1)N1CC2(C1)[C@@H](c1ccccc1)[C@@H](CO)N2CC1CCOCC1	.	.	.	.	.	1
O=C(C[C@@H]1C[C@H]2c3cc(NS(=O)(=O)c4ccc(F)cc4)ccc3O[C@H]2[C@H](CO)O1)NC1CCCCC1	18	.	.	.	12	2
Clc1ccc2oc3c(Cl)ncnc3c2c1	.	-75	77*	1	27	39
